# Screening data (PubChem)
# PLK1 PBD inh – inhibitors of human PLK1 polo-box domain binding | P53350 | Plk1 PBD binding of FITC phosphopeptide, fluorescence polarization | Potency, µM, for inactives: max response, negative = inhibition, most hits filed as inhibitors | actives 2.8% (n = 360,000) | AID 720504; note: series mostly up to about 57 µM; nearly all actives have a fitted effect of over 65% in size
# Target sequence (P53350 whole entry, looked up, the tested form may be a part): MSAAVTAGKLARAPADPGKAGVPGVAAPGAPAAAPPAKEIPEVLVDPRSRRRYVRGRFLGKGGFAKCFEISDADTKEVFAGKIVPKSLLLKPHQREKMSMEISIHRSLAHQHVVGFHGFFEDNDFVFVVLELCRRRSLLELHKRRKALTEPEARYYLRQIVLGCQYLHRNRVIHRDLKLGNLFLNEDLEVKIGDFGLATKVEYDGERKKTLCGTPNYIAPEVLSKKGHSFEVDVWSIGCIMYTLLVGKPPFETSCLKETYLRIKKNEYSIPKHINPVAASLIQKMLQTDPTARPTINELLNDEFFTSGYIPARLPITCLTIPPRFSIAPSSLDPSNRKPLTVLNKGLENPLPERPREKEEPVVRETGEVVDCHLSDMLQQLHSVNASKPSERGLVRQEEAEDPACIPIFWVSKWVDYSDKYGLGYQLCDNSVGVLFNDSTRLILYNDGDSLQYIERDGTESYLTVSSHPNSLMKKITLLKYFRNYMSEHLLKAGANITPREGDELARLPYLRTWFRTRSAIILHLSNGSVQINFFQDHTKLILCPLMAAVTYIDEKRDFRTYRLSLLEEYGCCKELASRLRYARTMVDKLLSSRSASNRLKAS
# Sfp inh – inhibitors of Bacillus subtilis Sfp phosphopantetheinyl transferase. actives 3.5% (n = 310,000). Q9F4F7. Biochemical Sfp PPTase activity, qHTS. Potency, µM, without a hit: largest response in the series, negative = inhibition, hits mostly inhibitors;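 note: the enzyme is Sfp with the accession as filed and its product quenches rhodamine fluorescence; 0% = enzyme reaction without inhibitor and -100% = no enzyme wells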
#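 Step 1, compound plus 15 nM Sfp-PPTase, 15 min, room temperature. Step 2, add rhodamine-CoA (5 uM) and BHQ-2-YbbR (12.5 uM). Step 3, read 525/598 nm fluorescence at 0 and 30 min.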
# VDR inh – vitamin D3 receptor (human) inhibition; P11473; VDR-SRC2-3 peptide fluorescence polarization, 2 h; Potency, µM, for the others: max response, negative = inhibition, actives largely listed as inhibitors; actives 0.93% (n = 400,000)
#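 Signal is fluorescence polarization, reporting how far test compounds block the interaction of VDR with the SRC2-3 coregulator peptide after a 2 h room-temperature incubation.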
# 12-LOX inh – ALOX12 (human) lipoxygenase inhibition. P18054. purified 12hLO, xylenol orange hydroperoxide absorbance. Potency, µM (highest dose often 108 µM), for the others: top-dose activity change, negative = inhibition, actives largely listed as inhibitors. actives 1.1% (n = 580,000). AID 1671190
#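 Purified human 12hLO at 150 nM in 25 mM Hepes, 0.01% Triton X-100, pH 7.0, preincubated 15 min at room temperature with compound. Reaction started with 40 uM arachidonic acid, 30 min at room temperature. Hydroperoxide measured by Fe-xylenol orange, 573/405 nm absorbance ratio.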
# The depositor's hits bear a star; ? = inconclusive; . = no result given; [ ] = remark or other dose. Sampled rows, rich in hits. Any-hit rate of the full collection: about 4.2%. Calls come from the whole dose curve; as a rule, active = well fitted curve in the direction sought with a large enough effect; inconclusive = small, poorly fitted or top-dose-only effect, or another doubt; inactive = no such curve, though single readings can be large; an effect the other way counts as inactive or inconclusive. Unless noted, % is set by controls: 0 for no effect and ±100 for the full control effect; potency is the fitted concentration of half-maximal effect.
SMILES,PLK1 PBD inh,Sfp inh,VDR inh,12-LOX inh
O=C(O)C1CC(=O)N(c2ccc3c(c2)OCCO3)C1 (configuration not stated),2.99µM*,4.4%,-22.0%,?
COc1ccc(/C(N)=N/OC(=O)Cc2cccs2)cc1,-10.8%,6.0%,-4.8%,-23.6%
Cc1ccc(NC(=S)N(CCCN2CCOCC2)Cc2ccccn2)cc1Cl,-4.5%,31.6µM*,-14.2%,-14.9%
CCC(Sc1ncccc1C(=O)O)C(=O)N1CCCC1 (configuration not stated),-17.3%,11.2µM*,10.8%,?
CNC(=S)N1CCC(NC(=O)C23CC4CC(CC(C4)C2)C3)CC1,8.44µM*,12.5%,?,-73.8%
Cc1ccc(NC(=O)c2nc(S(C)(=O)=O)ncc2N(Cc2cccc(F)c2)Cc2ccco2)cc1C,.,.,3.0%,-17.9%
S=C(NCCSc1ccc(Cl)cc1)NCCc1ccccc1,.,.,.,39.8µM*
Cc1nn(-c2ccc(F)cc2)c(Cl)c1C(=O)NCC1CCCO1 (configuration not stated),-14.2%,.,89.1µM*,7.3%
CCOc1cccc(-c2c(C(=O)N/N=C(\C)c3ccccn3)nnn2-c2nonc2N)c1,-3.7%,31.6µM*,-7.6%,1.7%
CCNC(=O)COC(=O)CCC(=O)c1cccs1,-3.1%,-17.5%,4.0%,5.1%
CCCCn1c(=O)[nH]c(=O)c2c1nc(-c1ccsc1)n2Cc1ccccc1,-13.3%,-5.6%,2.7%,-15.4%
C[C@](Cc1ccc(O)c(O)c1)(NN)C(=O)O,.,.,2.7%,.
CCOc1cc(NC(=S)Nc2ccccc2OC)c(OCC)cc1NC(=O)c1ccccc1C,0.5%,7.7%,-3.6%,44.7µM*
Nc1nc2c(ncn2[C@@H]2O[C@H](C(=O)NCC(c3ccccc3)c3ccccc3)[C@@H](O)[C@H]2O)c(=O)[nH]1,.,.,.,-3.2%
O=C1c2ccccc2C(=O)N1CCc1ccccc1,26.7µM*,.,-22.2%,9.2%
CC(C)(C)N1CC(c2nc3ccccc3n2CCOc2ccccc2)CC1=O (configuration not stated),2.1%,16.3%,11.8%,2.3%
Oc1ccc(/C=N/N(Cc2ccccc2)c2ccccc2)c(O)c1O,?,56.2µM*,2.3%,39.8µM*
COc1cc(OC)c(Nc2nc3ccccc3nc2-n2nc(C)cc2C)cc1Cl,.,.,9.0%,-0.5%
CC(CC(=O)O)Nc1ccccc1O (configuration not stated),2.3%,35.5µM*,12.7%,?
Nc1c2ccccc2nc2ccccc12,-3.2%,0.7%,2.2%,-9.8%
Cc1cc(C(=O)O)ccc1-c1ccc(/C=C2\SC(=O)N(CC(=O)Nc3ccc4c(c3)OCO4)C2=O)o1,.,50.1µM*,.,?
Cc1cc(NC(=O)CN2C(=O)NC(c3ccc(Cl)cc3)C3=C2COC3=O)ccc1Br (configuration not stated),.,.,.,8.91µM*
Cc1cc(C)cc(NC(=O)c2ccc(S(=O)(=O)N(C)CC3CCCO3)cc2)c1 (configuration not stated),-1.5%,2.2%,-6.4%,9.9%
COc1ccc(/C=C2\SC(=S)N(CCC(=O)Nc3ccccc3C(=O)O)C2=O)cc1,?,2.4%,1.6%,0.0%
Cc1c(C(=O)N2CCCC2)sc(NC(=O)c2ccco2)c1C#N,-19.3%,0.4%,32.5%,0.0%
SMILES,PLK1 PBD inh,Sfp inh,VDR inh,12-LOX inh
COC(=O)c1c(NC(=O)C2CC2)sc2c1CCN(C(C)=O)C2,-7.3%,14.1µM*,-12.8%,?
CCCCCCCn1c2c(c(=N)c3ccccc31)CCC2,0.5%,50.1µM*,-20.1%,?
CC[C@H](C)[C@@H]1OC(=O)[C@@H](C)[C@@H](CC)NC(=O)[C@H](C)N(C)C(=O)C(C)(C)C(=O)C(C)NC(=O)[C@H](Cc2ccccc2)N(C)C(=O)[C@H](C(C)C)N(C)C(=O)CNC(=O)[C@H](CC(C)C)N(C)C(=O)CNC1=O (some centres not stated),-9.1%,.,.,.
NS(=O)(=O)c1ccc(NC(=O)c2ccc(S(=O)(=O)N3CCCCC3)cc2)cc1,0.9%,.,-4.4%,23.4%
O=C(COC(=O)/C=C/c1ccccc1F)Nc1nnc(-c2ccccc2)o1,-0.8%,.,1.1%,-10.6%
O=C(/C=C/c1cccc([N+](=O)[O-])c1)Nc1cc(C(=O)O)cc(C(=O)O)c1,10.6µM*,9.6%,35.5µM*,6.9%
Cc1ccc2c(CSc3nnc(NCC(C)C)s3)cc(=O)oc2c1,.,.,.,17.8µM*
